From PubChem BioAssay (EPA / NIEHS)
Inconclusive results are not listed. Some structures have more than one record in an assay (separate samples or runs), and their calls can disagree. Active and inactive are the calls of the source. Rule for the calls, unless noted: active = hit-call score of the fitted dose curve at least 0.9, where 1 is the maximum; inactive = score below 0.9.

Assays:
[1] = CCTE_Shafer_MEA_dev_spike_duration_mean: CCTE's Neural Network Formation Assay for Mean Spike Duration, Shafer Lab (AID 2284051);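 note: mean network spike duration pooled as area under curve over DIV 5 to 12 recordings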;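 for AC50: potency for a decrease in mean network spike duration versus DMSO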
Procedure, shortened: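 Spontaneous activity was recorded on days 5, 7, 9 and 12 from rat cortical cultures grown on microelectrode arrays and dosed continuously from day 0, with media and compound renewed after the DIV 5 and 9 recordings. Network-spike duration was collapsed by area under the curve.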

[2] = CCTE_Shafer_MEA_dev_network_spike_duration_std: CCTE's Neural Network Formation Assay for Standard Deviation of Network Spike Duration, Shafer Lab (AID 2284052);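 note: hits are decreases in network spike duration SD versus DMSO vehicle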
Procedure, shortened: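 Network spike duration variability was collapsed across recordings on days 5, 7, 9 and 12 by trapezoidal area-under-curve and fitted downward against DMSO. Cultures were rat cortical neurons on PEI-coated MEA plates, dosed continuously from plating, refed with compound DIV 5/9.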

[3] = CCTE_Shafer_MEA_dev_per_network_spike_spike_number_mean: CCTE's Neural Network Formation Assay for Mean Number of Spikes in a Network Spike, Shafer Lab (AID 2284053)
Procedure, shortened: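 Mean spike count within each network spike, taken in a 0.05 s window at its peak, was recorded on days 5, 7, 9 and 12 and integrated as trapezoidal area under the curve. Rat cortical cultures on MEA plates received continuous compound from day 0, refreshed at medium changes on DIV 5 and 9.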

[4] = CCTE_Shafer_MEA_dev_per_network_spike_spike_percent: CCTE's Neural Network Formation Assay for Percent of Spikes in a Network Spike, Shafer Lab (AID 2284054)
Procedure, shortened: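 Developing networks of rat cortical neurons are dosed at day 0 and recorded extracellularly four times up to day 12. The endpoint is the area under the curve of percent spikes in network spikes, fitted in the negative direction relative to DMSO.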

[5] = CCTE_Shafer_MEA_dev_mutual_information_norm: CCTE's Neural Network Formation Assay for Mutual Information Normalization, Shafer Lab (AID 2284091);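 for AC50: mutual information between electrodes summarised as area under curve across four recording days; potency is for a decrease in mutual information relative to DMSO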
Procedure, shortened: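 Exposure of primary rat cortical neurons began at plating and ran to DIV 12, with full media and treatment renewal after DIV 5 and 9 recordings. Mutual information AUC (DIV 5–12) was analysed for loss versus DMSO.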

[6] = CCTE_Shafer_MEA_dev_correlation_coefficient_mean: CCTE's Neural Network Formation Assay for Mean Correlation Coefficient, Shafer Lab (AID 2284093);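 for AC50: well mean pairwise spike train correlation integrated as AUC over recording days 5 to 12; potency fitted for loss of correlation relative to DMSO vehicle wells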
Procedure, shortened: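 Primary rat cortical neurons on PEI-coated 48-well MEA plates (16 electrodes/well) were exposed from plating day 0 through DIV12, with compound renewed at DIV5 and 9. Pairwise spike correlations were averaged per well; trapezoidal AUC across DIV5, 7, 9, 12.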

[7] = tested on: DIO3 (gene 1735); assay: CCTE_GLTED_hDIO3: CCTE's human Deiodinase 3 (DIO3) Inhibition Assay, Great Lakes Toxicology and Ecology Division (GLTED) Lab (AID 2284055; active = hit-call score of the fitted dose curve at least 0.9, where 1 is the maximum;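 for AC50: potency is for inhibition seen as loss of released iodide signal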)
Procedure, shortened: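 Human type 3 deiodinase, expressed via adenovirus system, was exposed to test chemicals for 3 hours in a cell-free format. Released iodide was then determined spectrophotometrically by Sandell-Kolthoff; plates ran in triplicate.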

[8] = CCTE_Shafer_MEA_dev_LDH: CCTE's Lactate Dehydrogenase Assay for Cytotoxicity in the Neural Network Formation Assay, Shafer Lab (AID 2284068; active = hit-call score of the fitted dose curve at least 0.9, where 1 is the maximum;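 note: exposure for twelve days from plating with re-dosing on DIV 5 and 9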)
Procedure, shortened: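 Primary rat cortical neurons were cultured on PEI-coated MEA plates and exposed from plating through day 12, with compound renewed at medium changes on DIV 5 and 9. LDH activity was read spectrophotometrically; loss of signal versus DMSO indicates reduced viability.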

[9] = CCTE_Shafer_MEA_acute_LDH: CCTE's Lactate Dehydrogenase Assay for Cytotoxicity in the Neural Acute Assay, Shafer Lab (AID 2284086; active = hit-call score of the fitted dose curve at least 0.9, where 1 is the maximum;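 note: active means LDH release rises above DMSO vehicle level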)
Procedure, shortened: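 Medium collected from MEA wells of primary rat cortical cultures (DIV 13 or 15) immediately after 40 min chemical exposure is assayed spectrophotometrically for lactate dehydrogenase activity. Endpoint fitted in positive direction versus DMSO.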

[10] = UKN2_HCS_IMR90_neural_migration: University of Konstanz (UKN) Leist Lab Neural Crest Cell Migration Assay in human induced IMR90 Pluripotent Stem Cells (UKN2) (AID 2284204); details: actives raise or lower the signal
Procedure, shortened: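 Using a 96-well stopper format with PLO/laminin/fibronectin coating, neural crest cells from iPSC migrate in cytokine-supplemented N2-S medium; after 24 h, chemicals are applied for a further 24 h, then cells are imaged after dye staining.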

Measured: AC50

NC(=O)C(F)(F)C(F)(F)C(F)(F)C(F)(F)F
inactive: [1] | [2] | [3] | [4] | [5] | [6]

CCN(Cc1cccc(S(=O)(=O)O)c1)c1ccc(C(=C2C=CC(=[N+](CC)Cc3cccc(S(=O)(=O)O)c3)C=C2)c2ccc(O)cc2S(=O)(=O)[O-])cc1
active: [7] 51.3 µM

COC(=O)CCC(F)(F)C(F)(F)C(F)(F)C(F)(F)F
not listed: [7] | [9] | [10]
inactive: all other assays above

FC(F)(F)C(F)(F)C(F)(F)C(F)(F)C(F)(F)CCI
inactive: [2] | [4] | [5]
active: [1] 15 µM | [3] 15 µM | [8] 21.8 µM | [6] 25.2 µM

N=C(N)C(F)(F)C(F)(F)C(F)(F)C(F)(F)C(F)(F)C(F)(F)C(F)(F)F
inactive: [1] | [2] | [3] | [4] | [5]
active: [8] 24.5 µM | [6] 15 µM

O=C(O)C(F)(F)C(F)(F)C(F)(F)C(F)(F)C(F)(F)C(F)(F)C(F)(F)C(F)(F)C(F)(F)C(F)(F)C(F)(F)C(F)(F)F
active: [7] 32.8 µM

CC(Cc1ccc(O)c(O)c1)C(C)Cc1ccc(O)c(O)c1 (stereo unspecified)
active: [7] 0.0863 µM

OCC(F)(F)C(F)(F)C(F)(F)C(F)(F)C(F)(F)C(F)F
not listed: [7] | [9] | [10]
inactive: all other assays above

C=C(C)C(=O)OCC(F)(F)C(F)(F)C(F)(F)F
inactive: [7]

CCCCCCOC(=O)c1ccccc1O
inactive: [9]

O=C(O)C=C(C(F)(F)F)C(F)(F)F
not listed: [7] | [9] | [10]
inactive: all other assays above

OCCCC(F)(F)C(F)(F)C(F)(F)F
not listed: [7] | [9] | [10]
inactive: all other assays above

OCC(F)(F)C(F)(F)C(F)(F)C(F)F
not listed: [7] | [9] | [10]
inactive: all other assays above

OCC(F)(F)C(F)(F)C(F)(F)F
inactive: [1] | [2] | [3] | [4] | [5] | [6]

CC(C)(C)C(=O)CC(=O)C(F)(F)C(F)(F)C(F)(F)F
inactive: [2] | [5]
active: [1] 26 µM | [3] 25.3 µM | [4] 22.5 µM | [8] 21.9 µM | [6] 24.1 µM

O=C(O)C(F)(F)C(F)(F)C(F)F
not listed: [7] | [9] | [10]
inactive: all other assays above

O=P(O)(O)OCCC(F)(F)C(F)(F)C(F)(F)C(F)(F)C(F)(F)C(F)(F)F
active: [8] 21.5 µM
not listed: [7] | [9] | [10]
inactive: all other assays above

O=C(O)C(F)(F)C(F)(F)C(F)(F)C(F)(F)C(F)(F)C(F)(F)C(F)(F)C(F)(F)C(F)(F)C(F)(F)C(F)(F)C(F)(F)C(F)(F)F
active: [7] 33.1 µM

CC(CCl)OP(=O)(OC(C)CCl)OC(C)CCl (stereo unspecified)
inactive: [1] | [2] | [3] | [4] | [8] | [5] | [6] | [10]
active: [1] 50 µM | [3] 50 µM | [4] 50 µM | [8] 50 µM

O=C(O)C(F)(F)C(F)(F)C(F)(F)F
not listed: [7] | [9] | [10]
inactive: all other assays above

Cc1ccc(S(=O)(=O)OCC(F)(F)C(F)(F)C(F)(F)C(F)(F)C(F)(F)C(F)F)cc1
not listed: [7] | [9] | [10]
inactive: all other assays above

c1ccc(B(c2ccccc2)c2ccccc2)cc1
active: [7] 100 µM

O=S(=O)(OCCOC(F)(F)F)C(F)(F)F
inactive: [1] | [2] | [3] | [4] | [5] | [6]

O=S(=O)(OCC(F)F)C(F)(F)F
not listed: [7] | [9] | [10]
inactive: all other assays above

C=CC(=O)OCC(F)(F)C(F)(F)C(F)(F)C(F)(F)COC(=O)C=C
active: [1] 7.64 µM | [3] 4.18 µM | [4] 4.37 µM | [7] 32.8 µM | [8] 4.28 µM | [5] 2.2 µM | [6] 4.1 µM
inactive: [2]

OC[C@@H](O)[C@@H](O)[C@H](O)[C@@H](O)CO
not listed: [7] | [9] | [10]
inactive: all other assays above

FC(F)(F)C(F)(F)C(F)(F)C(F)(F)C(F)(F)C(F)(F)CC1CO1 (stereo unspecified)
inactive: [1] | [2] | [3] | [4] | [5] | [6]

FC(F)(F)C(F)(F)CNCC(F)(F)C(F)(F)F
inactive: [1] | [2] | [3] | [4] | [5] | [6]

O=C(O)C(F)(F)C(F)(F)C(F)(F)C(F)(F)C(F)(F)C(F)(F)C(F)(F)C(F)(F)Cl
not listed: [7] | [9] | [10]
inactive: all other assays above

CCCCC(CC)COP(=O)(O)OCC(CC)CCCC (stereo unspecified)
inactive: [9]

O=C(O)C(F)(F)C(F)(F)C(F)(F)C(F)(F)C(F)(F)C(F)(F)C(F)(F)C(F)(F)C(F)(F)C(F)F
active: [7] 138 µM
not listed: [9] | [10]
inactive: all other assays above
